ChEMBL document CHEMBL3988442, “University of Dundee, Small-Polar-MMV Screening Library” (2021)
The campaign covered roughly 69,000 compounds. About 420 (0.61%) showed an effect of 50% or more. Many of the other results were omitted from the sample, so strong results are more common in it than they were.

The compounds below were run against T1, Histidine--tRNA ligase (Leishmania infantum) (UniProt A4I591) (assay: Leishmania infantum Histidine tRNA synthetase (LdHisRS)). Conditions: 30 µM.
T1 sequence (whole entry): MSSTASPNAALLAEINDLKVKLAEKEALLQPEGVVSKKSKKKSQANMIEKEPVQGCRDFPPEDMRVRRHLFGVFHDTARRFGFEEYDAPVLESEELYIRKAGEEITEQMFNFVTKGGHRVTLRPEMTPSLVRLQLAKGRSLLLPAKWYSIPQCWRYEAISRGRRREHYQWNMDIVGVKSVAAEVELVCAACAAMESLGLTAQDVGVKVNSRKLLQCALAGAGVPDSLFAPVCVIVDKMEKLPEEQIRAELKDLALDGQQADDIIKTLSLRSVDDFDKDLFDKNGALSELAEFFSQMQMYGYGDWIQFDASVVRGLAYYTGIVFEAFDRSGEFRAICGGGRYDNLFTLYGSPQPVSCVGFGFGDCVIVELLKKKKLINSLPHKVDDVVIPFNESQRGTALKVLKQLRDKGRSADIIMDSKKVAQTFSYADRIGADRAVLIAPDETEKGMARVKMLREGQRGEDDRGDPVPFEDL
Assay type: functional
Set-up: scale not given: in the data most compounds retested in dose-response had high values

SMILES	Percent Effect
O=C(c1ncccn1)N1C[C@@H]2COC[C@]2(COc2cccnc2)C1	17.3%
CC1=C(C#N)C(=O)NC(=O)/C1=C\c1c(C)nn(-c2ccccc2)c1O	43.3%
CC(=O)N1[C@H](Cn2cncn2)C[C@@H]2CN(Cc3cccnc3)CC[C@@H]21	13.9%
Cc1ccc(N2C[C@H]3OCC[C@H]3[C@H](C(=O)NCC3CC3)C2)nn1	0%
O=C(c1cnccn1)N1CCN2C[C@H](OCC3CC3)C[C@H]2C1	15.1%
Cc1ncsc1CNc1cccc(OCCN2CCCC2)c1	25.2%
O=C(NCc1cnn2cccnc12)c1cccc(CC2CCNCC2)c1	60%
Fc1cnc(N2C[C@@H]3C[C@@H](c4nc(C5CC5)cs4)O[C@@H]3C2)nc1	7.55%
O=S(=O)(N1CCCC1)N1CC[C@H](c2ccccc2)[C@H]2NCCCC[C@H]21	26.3%
CCC(C)NS(=O)(=O)c1ccc(/C=C\c2onc(C)c2NC(C)=O)cc1 (centres undefined)	5.48%
CC(C)CNC(=O)[C@H]1C[C@@H]2CN(C(=O)NCC3CCCCC3)C[C@H]1O2	17.2%
COC[C@@]12CCO[C@@H]1CCN(Cc1ccc(C)s1)C2	-2%
CC/N=c1/c(NC(=O)NCCOC)c(O)oc2ccccc12	12.4%
c1csc(N2CCN(c3ncnc4sccc34)CC2)n1	27.1%
COc1ccc(NC(=O)Cn2nc(C)c(C)cc2=O)cc1OC	7.69%
Cn1cc(C(=O)N2CC[C@@H]3[C@@H]2CCN3c2ccccn2)cn1	16%
O=C(c1cccc(F)c1)N1CCN2C[C@H](OCc3cccnc3)C[C@H]2C1	9.49%
Cn1nc2c(cc1=O)CN(CC(=O)Nc1ccc(Cl)cn1)CC2	103%
CC(C)NC(=O)N1CCCCC1c1nnc2n1CCNC2 (centres undefined)	30.3%
O=C(c1ncccn1)N1C[C@H]2CCC[C@@]2(COCc2cccnc2)C1	-3.92%
CCCn1nc2c(cc1=O)CN(CC(=O)Nc1cc(C)no1)CC2	18.2%
Cc1c(CS(C)(=O)=O)cccc1NC(=O)CC1CCCC1	11.7%
Cc1nc(CN2C[C@@H]3CN(C(=O)C4(C#N)CC4)C[C@@H]3C2=O)cs1	26.5%

SMILES	Percent Effect
c1cncc(-c2ccc3c(c2)CCC32CCN(Cc3ccco3)CC2)c1	44%
CCS(=O)(=O)N1CCC2(CC1)CC[C@@]1(C(=O)N(C)C)CN(C(C)=O)C[C@@H]21	12.8%
CCn1nnc2c1C(COC)CN(Cc1ccco1)C2 (centres undefined)	52.8%
COc1cc(CNc2cnn(C)c2)cc2c1OCCO2	53.6%
Cc1cc(N2CCC(Cc3ccccc3)CC2)nc(-c2ccncc2)n1	62.5%
Cc1nn(CCC#N)c(C)c1[C@@H]1C=C[C@@H](NCc2cccc(Cl)c2)C1	50%
CCCn1nc2c(cc1=O)CN(Cc1nc(C)c(C)o1)CC2	13.2%
Cc1cccc(CN2C(=O)CC[C@@H]3[C@H]2CCN3Cc2cccnc2)n1	29.4%
CN(C)C[C@H]1OC[C@@H]2CCN(S(=O)(=O)c3ccc(F)cc3)C[C@@H]21	-4.59%
O=C1CC[C@]2(CC[C@@H](NCc3ccsc3)CC2)N1Cc1ccccc1	25%
NC(=O)c1cc(-c2cccc(C(=O)O)c2)cs1	15.8%
CN1CCCc2cc(-c3cncn3CCNC3CCS(=O)(=O)C3)ccc21 (centres undefined)	26.8%
O=C1NCCO[C@H]2CN(C(=O)Cc3ccco3)CC[C@@H]12	18%
O=C(C1CCOCC1)N1C[C@H]2C[C@H](OCc3ccccc3)C[C@H]2C1	12.9%
Cc1ccc(S(=O)(=O)Nc2ccc(=O)n(C)c2)c(Br)c1	32.7%
CCn1cc(C(=O)N2C[C@H]3C[C@H](Oc4ccccc4)C[C@H]3C2)cn1	11.5%
CCOc1ccc2[nH]c(=O)c(CN3CCCC3c3ccccn3)cc2c1 (centres undefined)	53%
O=S(=O)(c1cccs1)N1CCN2C[C@H](OCC3CC3)C[C@H]2C1	10.5%
O=C(c1cc(-c2ccco2)nc2c(Cl)cccc12)N1C[C@H]2CNC[C@H]2C1	53.3%
Cn1nc2c(cc1=O)CN(c1ncnc3ccsc13)CC2	100%
c1cnc(N2C[C@H]3CCN(CCN4CCCC4)C[C@H]3C2)cn1	25.7%
Cc1ccc(CN2CC[C@@H]3OCCN(Cc4ccncc4)[C@H]3CC2)s1	15.1%
CC(C)NC(=O)[C@]12COC[C@H]1CN(Cc1cnn(C)c1)C2	12.5%

SMILES	Percent Effect
COc1cc(C)ccc1OCCN1CC[C@@]2(O)CCNC[C@H]2C1	12.3%
CCOCC(=O)Nc1cc(C)cnc1OC	9.52%
COCc1nc2cc(NCc3scnc3C)ccc2o1	54.5%
CNc1cc2c(nn1)CCN(C(=O)c1ccoc1)C2	10.7%
COCc1nc(CNc2cccc(-c3csc(C)n3)c2)cs1	-6.67%
CC1=C(C#N)C(=O)NC(=O)/C1=C\c1c(C)nn(-c2ccc(Cl)cc2)c1O	51.5%
COc1cccc(CN(C)C(=O)CN2CC(n3nc(C)cc3C)C2)c1	62.9%
CNc1[nH]nc(N)c1NC(=O)c1ccccc1	87.5%
CC(C)CN1CCC(NCCNc2cccnc2)CC1	9.76%
COC[C@@H]1CC[C@H]2[C@H](CCN2S(=O)(=O)c2ccc(C)cc2)O1	2.65%
Cc1n[nH]c(C)c1-c1cc(-c2ccc[nH]2)nc(N)c1C#N	27.5%
CC(C)CC(=O)N1CC[C@@H]2[C@H](CC1)N(S(C)(=O)=O)CCS2(=O)=O	19.2%
CC(C)c1cc(NC(=O)CN2CCc3ccccc3C2)on1	-2.74%
Cc1ccc(-c2nc(CC(=O)N3CCN(c4cnccn4)CC3)cs2)o1	28.7%
C[C@@H]1C[C@H]2CN(C(=O)c3ccncn3)C[C@H]2O1	-2.56%
Cn1cc(NS(=O)(=O)c2ccc(F)c(F)c2)ccc1=O	47.3%
Cc1nnc(NCc2ccccc2S(=O)(=O)N(C)C)c(C#N)c1C	22%
CNc1nc2c(s1)C(c1ccc(Cl)cc1Cl)CC(=O)N2 (centres undefined)	62.5%
COc1ccc(C(NCc2cccc(O)c2)C2CC2)cc1 (centres undefined)	69.6%
CCCN(C(=O)c1ccccn1)c1nc2c(s1)CCc1c-2cnn1C	106%
Cc1csc([C@@H]2C[C@@H]3CCN(C(=O)c4cc(C)on4)C[C@H]3O2)n1	18.4%
CN1C(=O)[C@H]2CC[C@@H]1CN(c1ncnc3ccsc13)C2	19.8%
Cc1nnc([C@@H]2CC[C@@H]3[C@@H](CCN3C3CCOCC3)O2)o1	2.63%

SMILES	Percent Effect
COc1ccc(-c2nc(CCNc3nnc(C)c(C)c3C#N)co2)cc1	57.1%
CCS(=O)(=O)Nc1ccc2c(c1)C1(CCOCC1)CN2C	51.5%
Cn1cc(C(=O)N2CCCC2c2ccc3c(c2)OCCO3)ccc1=O (centres undefined)	27.3%
Cc1ccc(Cl)cc1NC(=O)Cn1cc(C(=O)O)ccc1=O	6.67%
Cc1ccc(CN2C[C@H]3C[C@H](C(=O)Nc4cccnc4)[C@@H](C2)O3)cc1	22%
Cc1ccccc1CC(C)(C)NC(=O)c1cccc(OCC(N)=O)c1	50.6%
CCCN(C(=O)c1cnccn1)c1nc2c(s1)CCc1c-2cnn1C	94.8%
Cc1ocnc1C(=O)N1CCN(C(=O)CC(C)C)[C@@H]2CS(=O)(=O)C[C@@H]21	6.67%
Cn1cc(CN2CCC[C@]3(C(=O)O)CN(c4ncccn4)C[C@@H]3C2)cn1	27.8%
CCCS(=O)(=O)N1C[C@H](N(C)Cc2ccco2)[C@@H]2OCCC[C@@H]21	9%
O=C(c1cscn1)N1CC[C@@H]2[C@@H]1CCN2CC1CCOC1 (some centres undefined)	13.2%
CCN1C(=O)CC[C@@H]2[C@H]1CCN2S(=O)(=O)Cc1ccc(C)cc1	8.06%
CC(C(=O)NCc1ccc(N2CCNC(=O)C2)cc1)c1cccs1 (centres undefined)	20.9%
Cn1cc(NC(=O)c2ccccn2)cc(Cl)c1=O	10.3%
CCN(Cc1nc2c(cnn2C)c(=O)[nH]1)Cc1ccco1	15.7%
CN(C)CCN1CCO[C@H]2CCN(C(=O)c3cccs3)CC[C@@H]21	15.4%
Cc1cccc(CN2C[C@@H]3CN(C(=O)NC(C)C)C[C@@H]3C2=O)c1	12.3%
Cc1cccc(CN2C(=O)CO[C@@H]3CN(CCO)C[C@H]32)c1	15.4%
COCc1nc2c(o1)CN(C(=O)NCc1ccccc1)C2	16%
CN(C)CCn1c(=O)oc2ccc(NC(=O)C3CCCO3)cc21 (centres undefined)	53.4%
Cc1nccc(-c2cccc(NCC(=O)N3CCc4sccc4C3)c2)n1	50%
CCCS(=O)(=O)N1C[C@@H](Oc2ccccn2)[C@H]2OCCC[C@H]21	9.73%
COc1cccn(CC(=O)N(C)Cc2ccoc2)c1=O	47.6%

SMILES	Percent Effect
COc1ccccc1CN1C(=O)O[C@@H]2CN(Cc3cccc(C)n3)C[C@@H]21	-1.67%
O=C1CC2(CCN(Cc3ccc(C(F)(F)F)nc3)CC2)CN1	15.4%
O=C(Cc1ccccc1)N1CC[C@@H]2CNS(=O)(=O)[C@@H]2CC1	28.1%
COCCOC(=O)N1CCN2C[C@@H](CO)[C@H](c3ccccc3)[C@H]2C1	2.04%
O=C(Cn1ccnc1)N1C[C@@H]2CC[C@H](Oc3cccc(F)c3)[C@@H]2C1	7.29%
Cc1ccc(C(=O)N2CCO[C@H]3[C@H](OCCN(C)C)CC[C@@H]32)cn1	9.72%
CN1C[C@@H]2CN(C(=O)NCc3cccc(F)c3)CCC[C@]2(C(=O)O)C1	6%
COc1cccc(-c2ccc(CNC(=O)c3ccc(=O)n(C)c3)cc2)c1	14.6%
CN(C)CC(=O)N1CCc2sc(C(=O)N3CCOCC3)cc21	15.8%
O=C([C@@H]1CC[C@@H]2[C@@H](CCN2Cc2cccs2)O1)N1CCCCO1	17.1%
CC(C(=O)Nc1nccs1)N1CCc2nn(C)c(=O)cc2C1 (centres undefined)	23.2%
CC(C)n1nc2c(cc1=O)CN(Cc1nc(-c3ccco3)no1)CC2	2.67%
O=C(CC1CC1)N[C@@H]1CN(Cc2ccoc2)C[C@@H]2CCCO[C@@H]21	-31.4%
Cc1cc(C(=O)N2C[C@H]3CC[C@@H]2CN(C)C3)ccc1Cl	7.14%
Cc1nnc(NC(=O)NCc2ccc(N3CCNC(=O)C3)cc2)s1	39.8%
CC(=O)N1CCN(c2ccccc2CNc2cncc(C)c2)CC1	11%
Cn1cc(NC(=O)N2CCN(Cc3cscn3)CC2)ccc1=O	74.8%
Cc1cc(C(=O)N2C[C@H]3CC[C@@H]2CN(Cc2ccccn2)C3)nc(N)n1	-4.84%
O=C1CC(c2ccccc2F)c2c(n3ccsc3nc2=O)N1 (centres undefined)	11.7%
COCCN1CCCc2sc(C(=O)NCC3CCCO3)nc21 (centres undefined)	52.8%
O=S(=O)(CCCn1cncn1)Cc1cccc(F)c1	-11.8%
COCc1nc2cc(NCc3nc(C)cs3)ccc2o1	106%
